PubChem BioAssay AID624138 (Broad Institute, 2012)
About 35 (0.2%) of roughly 17,000 compounds were called active.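 Rule for the calls: active = compounds whose four printed spots each show fluorescence over background unusually high for their array block, chance value under 7%; inactive = the rest.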 Shown is part of a subset that was picked to be rich in actives.

Each compound was assayed against Signal transducer and activator of transcription 3 (Homo sapiens) (UniProt P40763) (assay: small molecules binding His-tagged STAT3 – biochemical, small molecule microarray, single point, set 2, primary screen (AID 624138)). Settings: anti-His fluorescence.
Sequence of Signal transducer and activator of transcription 3 (Homo sapiens) (P40763 whole entry, looked up): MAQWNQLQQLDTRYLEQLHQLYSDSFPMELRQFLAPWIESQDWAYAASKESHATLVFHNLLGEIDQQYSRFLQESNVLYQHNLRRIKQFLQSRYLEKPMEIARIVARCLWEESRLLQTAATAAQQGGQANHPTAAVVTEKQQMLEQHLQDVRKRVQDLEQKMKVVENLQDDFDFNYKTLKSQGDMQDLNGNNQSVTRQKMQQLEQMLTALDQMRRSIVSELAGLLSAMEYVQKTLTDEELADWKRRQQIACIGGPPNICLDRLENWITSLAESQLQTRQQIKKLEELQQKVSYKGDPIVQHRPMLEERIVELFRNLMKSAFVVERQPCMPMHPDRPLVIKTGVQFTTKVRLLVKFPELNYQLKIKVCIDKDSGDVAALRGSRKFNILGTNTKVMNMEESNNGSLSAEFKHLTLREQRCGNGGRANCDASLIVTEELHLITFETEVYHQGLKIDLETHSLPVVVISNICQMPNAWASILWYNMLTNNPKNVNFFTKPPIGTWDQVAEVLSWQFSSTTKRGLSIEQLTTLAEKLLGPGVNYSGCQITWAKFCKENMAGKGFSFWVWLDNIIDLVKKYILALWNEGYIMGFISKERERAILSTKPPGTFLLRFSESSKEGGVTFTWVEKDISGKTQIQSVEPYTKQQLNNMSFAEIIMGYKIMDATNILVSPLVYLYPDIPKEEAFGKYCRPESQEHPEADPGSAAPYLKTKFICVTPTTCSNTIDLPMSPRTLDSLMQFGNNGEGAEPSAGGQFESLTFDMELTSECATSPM
`COc1ccc2[nH]cc(CCNCc3ccc(Br)cc3)c2c1` was tested, and the outcome was “inactive”.
For `c1cncc(CNCCc2c[nH]c3ccccc23)c1`, the outcome was “active”.
In the case of `Cc1ccc(OC(=O)N(C)C[C@@H]2OCc3cnnn3CCCC(=O)N([C@H](C)CO)C[C@@H]2C)cc1`, the outcome is reported as “inactive”.
In the case of `C[C@H]1CCC/C=C/C2C[C@H](O)C[C@H]2[C@H](O)/C=C\C(=O)O1` (stereo not given in full), the outcome is reported as “inactive”.
In the case of `CC(=O)c1c(O)c(C)c(O)c(Cc2c(O)c3c(c(C(=O)/C=C/c4ccccc4)c2O)OC(C)(C)C=C3)c1O`, the outcome is reported as “inactive”.
